The source made the active and inactive calls. Rule for the calls: active = hit-call score of the fitted dose curve at least 0.9, where 1 is the maximum; inactive = score below 0.9.
Test: CCTE_Shafer_MEA_acute_per_network_burst_spike_number_std: CCTE's Neural Acute Assay for Standard Deviation of Number of Spikes in a Network Burst, Shafer Lab (AID 2284020);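 note: fitted for decrease in spike-number SD versus DMSO so actives lower it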
Method: CCTE_Shafer_MEA_acute assay is conducted using Axion Biosystems 48 well microelectrode array (MEA) plates and Maestro recording system. Each well of the MEA plate contains a grid of 16 microelectrodes embedded in the culture surface. Electrically active cells, such as neurons, can be cultured over the electrodes, and electrical activity in these cells can be recorded extracellularly. The spontaneous firing of neurons is captured from each electrode on a microsecond timescale providing both temporally and spatially precise data. […] The CCTE_Shafer_MEA_acute assay uses primary cultures of rat cortical neurons. As these cultures mature over time, neural networks develop functional activity and form cohesive networks in which electrical activity can be highly coordinated. Baseline 40-minute recordings are made on days post-plating 13 or 15, followed by a secondary 40-minute recording after chemical exposure.CCTE_Shafer_MEA_acute_per_network_burst_spike_number_std is a component of the CCTE_Shafer_MEA_acute assay. It measures the standard deviation of the number of spikes (action potential firings) in a network burst (temporally-clustered group of spikes across multiple electrodes) during a recording in a microelectrode array (MEA) using Axion Biosystems Maestro 768 channel amplifier with the AxIS adaptive spike detector. The recordings before and after chemical treatment are used to calculate a percent change in the standard deviation of the number of spikes in network bursts in each well.Data from the assay component CCTE_Shafer_MEA_acute_burst_spike_number_std was analyzed into 1 assay endpoint. This assay endpoint, CCTE_Shafer_MEA_acute_burst_spike_number_std, was analyzed in the negative analysis fitting direction relative to DMSO as the negative control and baseline of activity. Using a type of functional reporter, gain or loss-of-signal activity can be used to understand electrical activity.
Spontaneous activity in the cortical cultures was recorded using an Axion Biosystems Maestro 768 channel amplifier and Axion Integrated Studios (AxIS) v1.8 (or later) software. The amplifier recorded from all channels simultaneously (gain = 1200 x; sampling rate = 12.5 kHz/channel): raw signals were filtered with a Butterworth band-pass filter (300-5000 Hz), which filters out slower local field potentials leaving only fast potentials, i.e., "spikes", arising from extracellular currents associated with action potentials (Pine 2006; Wheeler and Nam 2011). On-line spike detection of filtered signals was conducted with the AxIS adaptive spike detector, using a threshold of 8x the root mean squared (rms) noise on each channel. Any electrodes with rms noise levels greater than 5 uV were grounded (e.g., no data were recorded). Once grounded, an electrode was grounded for the duration of the experiment. All recordings were conducted at 37 C. Wells were deemed usable if on the day of the exposure >/= 10 electrodes were active (defined as >/= 5 spikes/min). On DIV 13 or 15, a minimum of three wells from one cortical culture preparation were treated with each compound (0.03-40 uM). Prior to recording baseline activity, each mwMEA plate was placed in the Maestro at 37 C and allowed to sit for 20 min while firing rates stabilized. Baseline activity (40 min) was recorded before the addition of each compound. An additional 40 min of spontaneous activity was recorded in the presence of each compound. Changes in network parameters relative to baseline were assessed following compound treatment.

SMILES | outcome | AC50
CC1(C)CCC[C@]2(C)[C@H]3CCO[C@]3(C)CC[C@@H]12 | inactive | –
CCOC(=O)C(C#N)=C(c1ccccc1)c1ccccc1 | inactive | –
O=CN1CCOCC1 | inactive | –
CC(CN=Cc1ccccc1O)N=Cc1ccccc1O (stereo not given) | inactive | –
CCCCCCC(CO)CCCC (stereo not given) | inactive | –
O=C(Nc1ccc2c(O)c(N=Nc3ccc(N=Nc4ccc(S(=O)(=O)O)cc4)cc3)c(S(=O)(=O)O)cc2c1)c1ccccc1 | inactive | –
CN(C)C(=S)SC(=S)N(C)C | inactive | –
C=CC(C)(O)CCC=C(C)C (stereo not given) | inactive | –
COCCc1ccc(OCC(O)CNC(C)C)cc1 (stereo not given) | inactive | –
Oc1c(Cl)cc(Cl)c(Cl)c1Cc1c(O)c(Cl)cc(Cl)c1Cl | – | 153 nM (active)
